Only some compounds are listed: those with a hit (about 19% of all), similar ones and a draw of the others.
IL1B secr inh: blocks inflammasome-driven IL-1 beta release | activity change, % at 57.5 µM | THP-1 LPS/ATP IL-1B secretion, AlphaLISA, 16 h; active compounds read low | 4.7% of 360,000 active; in the data active means activity change below about -50%; inconclusive means mostly about -30% to -49%
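THP-1 cells pretreated 1 hr with compounds (up to 57.5 uM final), then stimulated with LPS (250 ng/mL final) plus ATP (1.25 mM final); secreted IL-1B measured by AlphaLISA after 16 hr, decreased signal indicating inhibition.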
HT1080 IDH1KD tx: HT-1080 IDH1 knockdown cell toxicity (counter line); HT-1080 IDH1 knockdown viability, ATP luminescence, 48 h; Potency, µM (highest dose often 46.1 µM), most hits filed as cytotoxic; 2% of 360,000 active; AID 686971
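Luminescent ATP read-out (CellTiter-Glo, 10 min at room temperature) after 48 h compound exposure at 37 °C gave viability of IDH1-knockdown HT-1080 cells. Activity was normalised to DMSO and cell-free wells, then fitted as concentration-response curves.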
HT1080-NT tox: kills 2HG-producing HT-1080-NT fibrosarcoma cells. 1.6% of 360,000 active. HT-1080-NT fibrosarcoma viability, CellTiter-Glo ATP luminescence, 48 h. Potency, µM (doses to about 46.1 µM), hits mostly cytotoxic;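 further: NT is the 2HG producing partner of a matched IDH1 knockdown line; nearly all actives have a fitted effect of over 55% in size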
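HT-1080-NT; 750 cells/well; 5% FBS RPMI; 48 h compound, 37 degrees C; CellTiter-Glo luminescence; curve fitting and curve-class assignment.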
TDP1 cell noCPT: qHTS for Inhibitors of human tyrosyl-DNA phosphodiesterase 1 (TDP1): qHTS in cells in absence of CPT | AID 686978, 2013 | DT40 Tdp1-/- hTDP1 cells, no CPT, ATP luminescence, 48 h | 15% of 420,000 active | Potency, µM (doses to about 46.2 µM), most hits filed as inhibitors; further: nearly all actives have a fitted effect of over 55% in size
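Readout: luminescence from CellTiter-Glo after 30 min in the dark at RT. Cells: DT40 Tdp1-/- with stable hTDP1, 400/well. Exposure: compounds alone, ≥48 hr, 37 °C.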
ELG1 repair inh: inhibitors of ELG1-dependent DNA repair in HEK293T cells; HEK293T ELG1-luciferase reporter, luminescence, 16 h; DNA damage induced by 5-fluorouridine; Potency, µM (top dose mostly 46.1 µM), most hits filed as inhibitors; 2.3% of 330,000 active; further: nearly all actives have a fitted effect of over 55% in size
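Luminescence from the luciferase reporter, measured 30 min after ONE-Glo reagent at room temperature, was the read-out. Beforehand, 2,000 cells per well were exposed for 16 hr at 37 °C to 5-fluorouridine together with compound or vehicle.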
DT40 TDP1 CPT: growth inhibition of DT40 Tdp1-/-;hTDP1 cells with camptothecin (screen for TDP1 inhibitors). 12% of 420,000 active. Potency, µM (highest dose often 46.2 µM), usual class: inhibitors. AID 686979. chicken DT40 Tdp1-/-;hTDP1 cells + 20 nM CPT, ATP luminescence, 48 h; further: nearly all actives have a fitted effect of over 55% in size
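Cell growth measured by CellTiter-Glo luminescence after a minimum 48 h, 37 C compound exposure with 20 nM CPT in Tdp1-knockout DT40 cells stably expressing hTDP1, seeded 400/well; qHTS titration format.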
Of the large screens only hits and unclear results are named; the others gave an inactive call; ! = not confirmed by another sample. Unless noted, the call rests on the fitted dose curve; in most records, active means well fitted curve in the direction sought with a large enough effect; inconclusive means small, poorly fitted or top-dose-only effect, or another doubt; inactive means no such curve, though single readings can be large; an effect the other way counts as inactive or inconclusive.

Cc1cc(C(=O)N/N=C/c2c(C)[nH]c3ccccc23)n[nH]1	none
CC(OC(=O)c1cccc(S(=O)(=O)N2CCCCC2)c1)C(=O)NC1CCCCC1C (stereo unspecified)	none
COc1ccccc1NC(=S)N(Cc1ccco1)Cc1cc2cc(C)ccc2[nH]c1=O	HT1080 IDH1KD tx inconclusive, HT1080-NT tox inconclusive, TDP1 cell noCPT 13µM, ELG1 repair inh 16µM, DT40 TDP1 CPT 9.2µM
CCc1nnc(NC(=O)CN2CCN(Cc3ccc(F)cc3)CC2)s1	none
CCN(C[C@H]1N[C@@](Cc2ccccc2)(C(=O)OC)[C@H]2C(=O)N(C)C(=O)[C@@H]12)S(=O)(=O)c1ccc(C(F)(F)F)cc1	TDP1 cell noCPT 18µM, ELG1 repair inh 23µM, DT40 TDP1 CPT 23µM
Cc1ccc(NC(=O)Cn2c(=O)cnc3ccccc32)cc1S(=O)(=O)N1CCOCC1	TDP1 cell noCPT inconclusive
COc1cc(C(=O)Nc2ccc3nc(N4CCOCC4)sc3c2)cc(OC)c1OC	TDP1 cell noCPT inconclusive, DT40 TDP1 CPT inconclusive
CC(C)Cc1ccc(-c2cc3nc(NCCc4ccc(S(N)(=O)=O)cc4)ccn3n2)cc1	HT1080 IDH1KD tx 23µM, HT1080-NT tox inconclusive, TDP1 cell noCPT 12µM, DT40 TDP1 CPT 23µM (no result: ELG1 repair inh)
CC(C)(C)NC(=O)CN1CCN(C(=O)CCl)CC1	IL1B secr inh -79, HT1080 IDH1KD tx inconclusive, HT1080-NT tox inconclusive, TDP1 cell noCPT 21µM, ELG1 repair inh inconclusive, DT40 TDP1 CPT 23µM
Cc1ccc(C2=NN3C(=O)c4ccccc4C3C2)cc1 (stereo unspecified)	TDP1 cell noCPT inconclusive, ELG1 repair inh inconclusive
Cc1cccc(NC(=O)C(=O)NCC2CCCN2S(=O)(=O)c2cccs2)c1 (stereo unspecified)	TDP1 cell noCPT 8.2µM, DT40 TDP1 CPT 13µM (no result: ELG1 repair inh)
COC(=O)C1=C(C)N(Cc2ccco2)C(=O)N[C@@H]1c1ccco1	none (no result: ELG1 repair inh)
Cc1cc(C)c(C)c(S(=O)(=O)N2CCC(C(=O)NC3=NCCS3)CC2)c1C	none
O=C(Nc1ccccc1Cl)OC1CCCCC1	TDP1 cell noCPT inconclusive, ELG1 repair inh inconclusive
COc1c(-c2ccc(O)c(O)c2)oc2cc(O)cc(O)c2c1=O	TDP1 cell noCPT 9.2µM!, ELG1 repair inh inconclusive, DT40 TDP1 CPT 10.3µM!
CC(NCC(O)COc1ccc(Br)cc1)c1ccccc1 (stereo unspecified)	IL1B secr inh inconclusive, HT1080 IDH1KD tx inconclusive, HT1080-NT tox inconclusive, TDP1 cell noCPT inconclusive, DT40 TDP1 CPT inconclusive
O=C(CCNC(=O)c1ccccc1)Nc1ccc(Cl)c(S(=O)(=O)N2CCCCC2)c1	TDP1 cell noCPT inconclusive, ELG1 repair inh 16µM
CCCCNC(=O)c1[nH]c(=O)cnc1-c1ccccc1	HT1080-NT tox inconclusive (no result: ELG1 repair inh)
COCCNC(=S)N/N=C(\C)c1ccccc1O	IL1B secr inh inconclusive, TDP1 cell noCPT 0.082µM, ELG1 repair inh inconclusive, DT40 TDP1 CPT 0.026µM
O=S(=O)(c1cccc2cnccc12)N1CCNCC1	IL1B secr inh -51, HT1080-NT tox inconclusive, TDP1 cell noCPT inconclusive, ELG1 repair inh inconclusive, DT40 TDP1 CPT inconclusive
O=C(Nc1cccc(Br)c1)c1cccc(OC(=S)N2CCOCC2)c1	IL1B secr inh -67, HT1080 IDH1KD tx inconclusive, TDP1 cell noCPT inconclusive, ELG1 repair inh 15µM, DT40 TDP1 CPT inconclusive
Cn1ncc2c(N3CCN(c4ccc(Cl)c(Cl)c4)CC3)ncnc21	IL1B secr inh -60.1, HT1080 IDH1KD tx inconclusive, HT1080-NT tox inconclusive, TDP1 cell noCPT 7.31µM, ELG1 repair inh inconclusive, DT40 TDP1 CPT 10.3µM
CCc1nnc(SCc2nc(-c3cccc(Cl)c3)oc2C)c2cc3sc(C)cc3n12	TDP1 cell noCPT inconclusive (no result: IL1B secr inh, HT1080 IDH1KD tx, HT1080-NT tox, ELG1 repair inh)
CCc1sc(C(=O)NCc2ccccc2)cc1C	TDP1 cell noCPT 13µM, DT40 TDP1 CPT 21µM
CCN1CCc2c(sc(-n3cccc3)c2C(C)NC(=O)Nc2ccccc2C)C1 (stereo unspecified)	TDP1 cell noCPT 23µM, DT40 TDP1 CPT inconclusive (no result: IL1B secr inh, HT1080 IDH1KD tx, HT1080-NT tox, ELG1 repair inh)
CCC(C)(C)n1nnnc1C(c1cc2ccc(C)cc2[nH]c1=O)N(Cc1cccnc1)Cc1ccco1 (stereo unspecified)	IL1B secr inh -69.2, TDP1 cell noCPT inconclusive, DT40 TDP1 CPT inconclusive

Screening results as filed in PubChem.
